Source: PubChem (Broad Institute)
An excerpt weighted towards active compounds, which were near 6.7% of everything screened.
Tcruzi prolif: T. cruzi intracellular proliferation inhibitors, primary screen, cell-based, beta-gal Tulahuen parasites, NIH3T3 host, luminescence; T. cruzi beta-gal in NIH3T3, GalScreen luminescence, 90 h; inhibition, % at 8.34 µM; 77,000 tested, 5.9% active;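 active means mean inhibition above about 93%, with at least 55% of replicates each passing it, limit read from the data, passing the limit was not always enough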
C diff HTS: C. difficile growth inhibitors, primary screen, HTS; 86,000 tested, 0.25% active; growth activity, negative = inhibition, % at 16 µg/mL (by protocol); Clostridium difficile clinical isolate growth, OD600, 24 h; stronger effect = lower value; AID 1259249, 2017;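 active means mean growth activity at or below -80% and every replicate also at or below -80%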;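 further: 0% = DMSO wells and -100% = levofloxacin 16 µg/mL wells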
Pf Dd2 inh: P. falciparum Dd2 growth inhibitors, primary screen, SYBR Green fluorescence, single dose replicates; 72 h; stronger effect = lower value; activity change, % at 10 µM; 94,000 tested, 2.3% active; AID 1159554, 2015; in the data active means activity change below about -80%
Numbers without * were called inactive; . = no result given; ! = a repeat was not active.

SMILES	Tcruzi prolif	C diff HTS	Pf Dd2 inh
CCCN(C)C[C@@H]1Oc2cc(C#Cc3cccnc3)ccc2S(=O)(=O)N([C@H](C)CO)C[C@@H]1C	50.9	-3.5	-87.7*
Cc1ccc(S(=O)(=O)N(C)C[C@@H]2Oc3cc(C4=CCCC4)ccc3S(=O)(=O)N([C@@H](C)CO)C[C@H]2C)cc1	.	2.2	-60.8
C[C@H](CO)N1C[C@H](C)[C@H](CN(C)CC2CCOCC2)Oc2cc(C#CC3CC3)ccc2S1(=O)=O	85.9	2.4	-30.8
C/C=C/c1ccc2c(c1)[C@H]1[C@H](CCN1C(=O)C1CCCC1)[C@@H](CO)N2	.	-7.4	-85.8*
C[C@@H]1CN([C@@H](C)CO)S(=O)(=O)c2ccc(-c3ccc(F)cc3)cc2O[C@H]1CN(C)C(=O)Nc1ccccc1F	15.9	-6.2	-59.9
C[C@H]1CCCCO[C@@H](CN(C)Cc2ccc(C(=O)O)cc2)[C@@H](C)CN([C@@H](C)CO)C(=O)c2cc(NC(=O)CCC(F)(F)F)ccc2O1	-29.0	-2.7	21.1
COc1ccc2c3c([nH]c2c1)[C@H](CO)N(C(=O)Nc1ccc(F)cc1)CC31CCN(S(=O)(=O)c2ccc(C)cc2)CC1	.	3.6	-82.3*
COc1ccc2c3c(n(C)c2c1)[C@H](CO)N(C(=O)Nc1ccc(F)cc1)CC31CCN(Cc2ccccn2)CC1	.	-4.0	-89.5*
C[C@H](CO)N1C[C@H](C)[C@H](CN(C)S(C)(=O)=O)Oc2ncc(C#Cc3cccc(F)c3)cc2C1=O	.	-4.8	-3.3
C[C@H](CO)N1C[C@H](C)[C@@H](CN(C)C(=O)C2CCOCC2)Oc2ncc(-c3ccccc3)cc2C1=O	107.7	-1.0	49.1
C[C@@H]1CN([C@@H](C)CO)C(=O)c2cc(NC(=O)Nc3ccc(C(F)(F)F)cc3)ccc2O[C@@H](C)CCCCO[C@@H]1CN(C)S(=O)(=O)c1ccc(Cl)cc1	84.2	1.2	-86.4*
C[C@H]1CN([C@@H](C)CO)S(=O)(=O)c2ccc(C#Cc3cccnc3)cc2O[C@@H]1CN(C)C	10.5	-3.8	-28.9
CCS(=O)(=O)N(C)C[C@@H]1N[C@H](CO)[C@@H]1c1ccc(C2=CCCCC2)cc1	.	-2.1	-53.5
N#Cc1ccc(-c2ccc(C3[C@@H]4CN(C(=O)C5CCC5)C[C@H]3N4)cc2)cc1 (stereo partly drawn)	.	-1.1	-90.9*!
CC(C)NC(=O)Nc1ccc2c(c1)C(=O)N([C@H](C)CO)C[C@H](C)[C@@H](CN(C)C(=O)Nc1ccc(C(F)(F)F)cc1)OCCCC[C@@H](C)O2	46.3	-0.9	-12.1
O=S(=O)(Cc1ccccc1)N1CCCCN2[C@H](CO)[C@@H](c3ccc(-c4cncnc4)cc3)[C@@H]2C1	64.9	-4.0	-8.9
C[C@H](CO)N1C[C@H](C)[C@@H](CN(C)C(=O)c2ccccc2)OCCCC[C@H](C)Oc2ccc(NC(=O)Nc3ccc(C(F)(F)F)cc3)cc2C1=O	-56.3	-0.9	57.6
C[C@H](CO)N1C[C@H](C)[C@@H](CN(C)C(=O)Nc2ccc(F)cc2)Oc2ccc(NC(=O)Nc3ccc(C(F)(F)F)cc3)cc2CC1=O	10.4	16.9	-87.6*
COc1ccc(S(=O)(=O)Nc2ccc3c(c2)C(=O)N([C@H](C)CO)C[C@H](C)[C@H](CN(C)S(=O)(=O)c2ccccc2)OCCCC[C@@H](C)O3)cc1	.	-2.9	-17.9
COc1ccc(-c2ccccc2[C@H]2[C@@H](C#N)N(C(=O)C3CCCCC3)[C@H]2CO)cc1	.	-1.1	-92.7*
OC[C@H]1[C@@H](c2ccc(Br)cc2)[C@H]2CN(Cc3ccccn3)CCCCN21	25.4	4.1	18.5
CC(C)NC(=O)N(C)C[C@H]1Oc2ccc(NC(=O)c3ccncc3)cc2CC(=O)N([C@@H](C)CO)C[C@H]1C	.	8.4	-13.7
CCCN1C[C@H](C)[C@@H](OC)CN(C)C(=O)c2cc(NC(=O)c3cnccn3)ccc2OC[C@@H]1C	9.6	.	-13.0
COCc1cn([C@H]2C[C@@H]3O[C@H](CO)CC[C@@H]3O[C@@H]2CCc2ccc(-c3ccc(OC)cc3)cc2)nn1	.	2.5	-38.0
C[C@@H]1CCCCO[C@H](CN(C)C(=O)Nc2cccc3ccccc23)[C@@H](C)CN([C@@H](C)CO)C(=O)c2cc(NC(=O)C3CCCCC3)ccc2O1	52.1	1.4	-84.8*
SMILES	Tcruzi prolif	C diff HTS	Pf Dd2 inh
O=C(C[C@@H]1C=C[C@@H](NC(=O)C2CCC2)[C@@H](CO)O1)NC1CCC1	.	0.9	-4.2
C[C@H](CO)N1C[C@H](C)[C@H](CN(C)Cc2cncnc2)Oc2cc(/C=C/c3ccccc3)ccc2S1(=O)=O	74.5	1.2	-45.2
C/C=C/c1ccc2c(c1)O[C@@H](CN(C)Cc1cccnc1)[C@@H](C)CN([C@H](C)CO)S2(=O)=O	82.8	1.2	-1.2
OC[C@@H]1[C@@H](c2ccc(-c3ccccc3)cc2)[C@@H]2CN(CCC(F)(F)F)CCCCN12	90.9	-10.1	-28.1
COc1ccc2c3c(n(C)c2c1)[C@@H](CO)N(Cc1ccccc1OC)CC31CCN(C(=O)C2CC2)CC1	.	5.8	-83.4*
C[C@H]1CN([C@@H](C)CO)C(=O)c2cc(NC(=O)CCC(F)(F)F)ccc2O[C@H]1CN(C)Cc1ccccc1	-23.2	-3.9	20.0
O=C(c1ccccc1F)N1CC(=O)N2[C@H](C1)[C@@H](c1ccc(-c3ccc(F)cc3)cc1)[C@@H]2CO	.	-9.1	-89.1*
COc1ccc2c3c(n(C)c2c1)[C@@H](CO)NCC31CCN(Cc2ccc(-c3ccccn3)cc2)CC1	.	-7.1	-88.3*
CO[C@@H]1CN(C)C(=O)c2cc(NS(=O)(=O)CC(F)(F)F)ccc2OC[C@H](C)N(CC2CCCCC2)C[C@H]1C	-9.9	.	11.3
C[C@H]1CN([C@@H](C)CO)C(=O)c2c(c3ccccc3n2C)-c2ccccc2CO[C@@H]1CN(C)C(=O)[C@H]1CCCN1C	82.3	11.3	-60.3
COc1ccc2c3c([nH]c2c1)[C@H](CO)N(CC1CC1)CC31CCN(S(=O)(=O)c2cccc(F)c2)CC1	.	7.8	-89.6*
COc1ccc2c3c(n(C)c2c1)[C@H](CO)N(C(=O)c1ccccc1)CC31CCN(CC2CC2)CC1	.	-0.7	-39.6
C[C@@H]1CN([C@@H](C)CO)C(=O)c2ccccc2-c2ccccc2CO[C@H]1CN(C)C(=O)CCN(C)C	-45.4	-1.2	31.8
N#C[C@H]1[C@@H](c2ccccc2-c2ccccc2F)[C@@H](CO)N1C(=O)C1CCOCC1	.	-7.4	-94.9*
COc1cccc(S(=O)(=O)N(C)C[C@@H]2OCc3ccccc3-c3c(n(C)c4ccccc34)C(=O)N([C@H](C)CO)C[C@@H]2C)c1	73.6	-1.2	-88.9*
CCc1cnc(N2[C@H](C#N)[C@H](c3ccc(C4=CCCC4)cc3)[C@H]2CO)s1	85.0	-7.0	-12.2
